Structures are written as SMILES. Records with an inconclusive call do not appear. Calls of active or inactive are those of the source. Calls follow the shape of the dose curve; as a rule, active = well fitted inhibition curve with a large enough effect; inconclusive = small, poorly fitted or top-dose-only effect; inactive = flat fitted curve, though single readings scatter.

This assay can be described thus: InCell qHTS Assay for Inhibitors of the mTORC1 Signaling Pathway in WT MEF Cells: Hit Validation. The following applies: WT MEF phospho-rpS6 immunofluorescence, Acumen, 24 h; series mostly up to 38.3 µM. An excerpt:
The mammalian target of rapamycin (mTOR) is an intracellular serine/threonine kinase Aberrant regulation of mTOR signaling plays a causative role in a number of human diseases, including cancer, benign tumors such as lymphangioleiomyomatosis (LAM) and Tuberous Sclerosis Complex (TSC), and metabolic diseases such as diabetes and obesity. This project aims to identify inhibitors of ribosomal protein S6 (rpS6) phosphorylation. The phosphorylation of rpS6 is a key event downstream of mTOR activation. The assay uses a phospho-specific antibody of phospho-rpS6 to detect inhibitors of mTOR activation. Mutations in the Tsc1 and Tsc2 genes are the underlying genetic lesions responsible for TSC, causing constitutive activation of the mTORC1 pathway and leading to profound effects on cell metabolism. Aberrant metabolism in cancer has recently received significant attention as a target to develop therapeutic agents in the treatment of cancer.1 As Tsc2-/- cells have lost the ability to respond to energy and growth factor deprivation, these cells are unable to properly down regulate cellular biosynthetic processes in response to metabolic stress, and are thus extremely sensitive to glucose deprivation-induced death.2 A central goal of this project is to explore the unique cell survival and metabolic properties of cells with Tsc1 or Tsc2 by screening for compounds that selectively target the Tsc2-/- MEFs by screening both Tsc2-/- and WT MEF cell lines. We hope to better understand these aspects of TSC physiology in order to exploit them for therapeutic benefit. NIH Molecular Libraries Probe Production Centers Network [MLPCN] NIH Chemical Genomics Center [NCGC] MLPCN Grant: NS059428 Assay Submitter (PI): Blenis, John; Harvard University
For quantitative high throughput analysis of mTORC1 signaling, we developed a cell-based assay for immuno-fluorescence based detection of rpS6 phosphorylation on the Acumen Explorer that will be used a platform for the primary small molecule screen. Mouse embryonic fibroblasts (MEFs) are cultured in 1536-well plates using DMEM + 10% FBS. Twenty-four hrs after plating, test compounds (solubilized in DMSO) are delivered and incubated with the cells for 24 hrs at 37 degree Celsius. Following the incubation, media with compound is aspirated and the cells are fixed in 4% paraformaldehyde (PFA) containing PBS + 0.2% TX-100. Next, PFA is aspirated, cells are washed two times with PBS plus 0.2% TX-100 and the cells are blocked for 1 hr at room temperature (blocking buffer: LiCOR Blocking Buffer plus 0.2% TX-100). This is followed by aspiration and staining with Alexa-488 conjugated-phospho-rpS6 Ser235/236 antibody for 2 hours at room temperature (Cell Signaling Technology # 4803, 1:50 dilution in blocking buffer). Cells are washed two times with PBS plus 0.2% TX-100, and stained with 10 uM propidium iodide (PI) for 20-25 minutes for cell number measurement (1:500 dilution of Hoescht staining is also added for IN Cell imaging). The plates are scanned on the Acumen Explorer laser scanning instrument (TTP Labtech) using the 488nm laser for simultaneous excitation of the Alexa-488 and PI. The fluorescence emission from the Alexa-488 conjugated rpS6 phospho-235/236 antibody staining is selected using a […] band pass filter. Fluorescence emission from the PI stain is selected using a 575-640 nm band pass filter. The normalized phospho-S6 staining is calculated as the ratio of the integrated Alexa 488 intensity divided by the integrated PI intensity for the single concentration rapamycin control (7.5 nM) and DMSO columns. […] Inhibition of the pathway is defined based on the normalized phospho-S6 intensity in rapamycin treated cells. […]
On the technique in general: Quantitative high-throughput screening tests each substance at several concentrations.
As for `CCOc1ccc(Nc2nc(Nc3ccc(OCC)cc3)nc(N3CCOCC3)n2)cc1`, the Potency result is “inactive”.

`Cc1c(C(=O)OCCOc2ccccc2)[nH]c2c1C(=O)CC(c1ccccc1Cl)C2` (configuration not stated): the Potency entry was “inactive”.

Turning to `COc1ccccc1Nc1c2c(nc3ccc(NC(=O)c4ccc(N(C)C)cc4)cc13)CCCC2`, the Potency is 5.65 µM (active).

Take `CCN1CCN(c2cc(C)c3cc(NC(=O)/C=C/c4ccc(C)cc4)ccc3n2)CC1`: the Potency entry was “inactive”.

Turning to `CCN1CCN(c2cc(C)c3cc(NC(=O)/C=C/c4ccc(OCCC(C)C)cc4)ccc3n2)CC1`, the Potency is 3.18 µM (active).

As for `COc1ccccc1Nc1c2c(nc3ccc(NC(=O)c4cccc(OC)c4OC)cc13)CCCC2`, the Potency was 17.9 µM (active).

For `COc1cc(NC(=O)c2cccc(F)c2)ccc1NC(=O)c1cc2ccccc2o1`, the Potency is 8.95 µM (active).

On to `Cc1cccc(Nc2nc(Nc3cccc(C)c3)nc(N3CCOCC3)n2)c1`, for which the Potency is 20 µM (active).

As for `Cc1cc(N2CCN(C)CC2)nc2ccc(NC(=O)c3ccc(C(C)(C)C)cc3)cc12`, the Potency is 15.9 µM (active).

On to `COc1ccc(OC)c(C2CC(=O)c3c([nH]c(C(=O)OCc4ccc(C)cc4)c3C)C2)c1` (configuration not stated), for which the Potency entry is “inactive”.

Consider `CCN1CCN(c2cc(C)c3cc(NC(=O)c4cccc(Cl)c4)ccc3n2)CC1`, for which the Potency result was “inactive”.

On to `CCOc1ccc(C2CC(=O)c3c([nH]c(C(=O)OCc4ccccc4)c3C)C2)cc1` (configuration not stated), for which the Potency result is “inactive”.

As for `CCN(CC)c1cc(C)c2cc(NC(=O)/C=C/c3cc(OC)c(OC)c(OC)c3)ccc2n1`, the Potency was 22.5 µM (active).

`C=CCNC1=C2C[C@@H](C)C[C@H](OC)[C@H](O)[C@@H](C)/C=C(\C)[C@H](OC(N)=O)[C@@H](OC)/C=C\C=C(/C)C(=O)NC(=CC1=O)C2=O`: the Potency is 0.252 µM (active).

As to `CCN1CCN(c2cc(C)c3cc(NC(=O)c4cc(OC)cc(OC)c4)ccc3n2)CC1`, the Potency result is “inactive”.

With `COc1cc(-c2nc3ncccn3c2Nc2ccc(C)cc2C)ccc1O`, the Potency entry was “inactive”.

As for `O=C1CC(c2ccccc2)Cc2[nH]c(=O)c(-c3nc(-c4ccc(Cl)cc4)cs3)cc21` (configuration not stated), the Potency entry is “inactive”.

In the case of `CCCCc1ccc(C(=O)Nc2ccc3nc(N4CCN(CC)CC4)cc(C)c3c2)cc1`, the Potency was 8.95 µM (active).

In the case of `COc1ccccc1Nc1c2c(nc3ccc(NC(=O)/C=C/c4cc(OC)c(OC)c(OC)c4)cc13)CCCC2`, the Potency was 2.52 µM (active).

As to `O=C1CC(c2ccccc2)Cc2[nH]c(=O)c(-c3nc(-c4cccc(Cl)c4)cs3)cc21` (configuration not stated), the Potency entry is “inactive”.

Turning to `COc1ccc(/C=C/C(=O)Nc2ccc3nc4c(c(Nc5ccc(OC)c(OC)c5)c3c2)CCCC4)cc1`, the Potency is 11.3 µM (active).

In the case of `CCCOc1ccc(C(=O)Nc2ccc(NC(=O)c3ccccc3)c(Br)c2)cc1`, the Potency was 10 µM (active).

Turning to `COc1ccc(Nc2c3c(nc4ccc(NC(=O)/C=C/c5cccc(OC)c5OC)cc24)CCCC3)cc1OC`, the Potency is 8.95 µM (active).

As for `CCCOc1ccc(C(=O)Nc2ccc(NC(=O)c3ccccc3)c(C)c2)cc1`, the Potency is 6.34 µM (active).

As to `COc1cc(Nc2nc(-c3ccc(OC)c(OC)c3)nc3ccccc23)cc(OC)c1`, the Potency entry was “inactive”.

In the case of `Cc1cc(N2CCCCC2)nc2ccc(NC(=O)/C=C/c3ccccc3OC(C)C)cc12`, the Potency entry was “inactive”.

For `CCOc1ccc(/C=C/C(=O)Nc2ccc3nc(N(CC)CC)cc(C)c3c2)cc1OC`, the Potency was 10 µM (active).
